# p53 reactivator – qHTS assay for re-activators of p53 using a Luc reporter; H1299 p53-A138V BP100-luciferase reporter, luminescence, 24 h; Potency, µM (top dose mostly 92.2 µM), hits mostly activators; actives 0.063% (n = 320,000); further: nearly all actives have a fitted effect of over 45% in size
#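 H1299 (p53-null), stable ts p53-A138V + BP100-Luc; 1000 cells/well, Opti-MEM/10% FBS; cpd 4 pt, 1:5; 24 h, 37 deg C, 5% CO2; detection reagent 10 min RT; luminescence.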
# FLuc counter – qHTS profiling assay for firefly luciferase inhibitor/activator using purifed enzyme and Km concentrations of substrates (counterscreen for miR-21 project); Luciferin 4-monooxygenase (Photinus pyralis), P08659; purified FLuc, Km substrates, luminescence inhibition; Potency, µM (top dose mostly 57.5 µM), most hits filed as inhibitors; actives 6.9% (n = 360,000); AID 588342, 2011; further: nearly all actives have a fitted effect of over 55% in size
# Target sequence (P08659 whole entry, looked up): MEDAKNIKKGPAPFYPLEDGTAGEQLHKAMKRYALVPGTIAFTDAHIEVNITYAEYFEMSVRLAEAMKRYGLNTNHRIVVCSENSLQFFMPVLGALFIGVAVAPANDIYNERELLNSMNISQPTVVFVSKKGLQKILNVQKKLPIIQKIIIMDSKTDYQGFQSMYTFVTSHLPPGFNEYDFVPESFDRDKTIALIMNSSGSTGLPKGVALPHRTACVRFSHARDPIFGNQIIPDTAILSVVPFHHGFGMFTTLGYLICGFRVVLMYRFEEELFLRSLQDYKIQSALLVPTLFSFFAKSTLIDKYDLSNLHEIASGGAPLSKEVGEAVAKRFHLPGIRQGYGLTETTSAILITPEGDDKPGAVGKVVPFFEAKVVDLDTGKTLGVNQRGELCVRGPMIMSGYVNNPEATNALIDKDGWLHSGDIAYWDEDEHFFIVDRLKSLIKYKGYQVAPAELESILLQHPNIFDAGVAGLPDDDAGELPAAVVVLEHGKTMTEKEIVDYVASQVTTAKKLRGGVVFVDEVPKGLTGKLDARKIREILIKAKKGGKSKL
#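 Purified P. pyralis luciferase, 10 nM final, with Km-level 10 uM D-luciferin and 10 uM ATP in 50 mM Tris acetate pH 7.5, 10 mM Mg acetate, 0.01% Tween-20, 0.05% BSA; 6-point qHTS titration about 60 µM downward; luminescence read.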
# ELG1 genotoxic – qHTS screen for small molecules that induce genotoxicity in human embryonic kidney (HEK293T) cells expressing luciferase-tagged ELG1; HEK293T ELG1-luciferase reporter, luminescence, 16 h; Potency, µM (top dose mostly 46 µM), usual class: activators; actives 1.3% (n = 330,000); AID 504466, 2011; further: nearly all actives have a fitted effect of over 60% in size
#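 Cells (2,000/well) expressing the ELG1-luciferase fusion are dosed by pin tool and kept 16 hr at 37 °C, 5% CO2. Signal comes from ONE-Glo luciferase reagent after 30 min at room temperature.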
# Rab9 prom act – qHTS Assay for Rab9 Promoter Activators; Huh7 Rab9 promoter-luciferase reporter, luminescence, 24 h; Potency, µM (top dose mostly 9.22 µM), usual class: activators; actives 2.8% (n = 320,000); AID 485297, 2010; further: nearly all actives have a fitted effect of over 60% in size
#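 Luminescence from Amplite-detected luciferase (10 minutes, ambient) reports Rab9 promoter activation. Before that, stable Rab9-luciferase Huh7 cells (1500/well, reduced-serum OP-MEM I plus 10% FBS) were exposed to compound for 24 hours at 37C.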
# NPC1 prom act – qHTS Assay for NPC1 Promoter Activators; Huh7 NPC1 promoter luciferase reporter, 24 h; Potency, µM (series often up to 9.22 µM), usual class: activators; actives 2.4% (n = 320,000); AID 485313, 2010; further: nearly all actives have a fitted effect of over 60% in size
#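 Stable NPC1-promoter luciferase Huh7 line; cpd (DMSO) 24 h, 37 °C, 5% CO2; Amplite luciferase reagent 10 min RT; luminescence readout. qHTS format.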
# SMN2 splice up – qHTS Assay for Enhancers of SMN2 Splice Variant Expression; AID 1458, 2008; HEK293 SMN2-luciferase splicing reporter, luminescence, 30-36 h; actives 2.8% (n = 210,000); Potency, µM (highest dose often 46.1 µM), actives largely listed as activators; further: nearly all actives have a fitted effect of over 55% in size
#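 qHTS luciferase splicing reporter: luminescence rises when SMN2 exon 7 is included in transfected HEK293 cells. Compound exposure lasted 30-36 h at 37C, with 4.5 mM final sodium butyrate as control, followed by a ONE-Glo read.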
# A number is an active result; . = inactive; ? = inconclusive; / = no result shown; [ ] = remark or other dose. Sampled rows, rich in hits. Any-hit rate of the full collection: about 7.4%. The call rests on the fitted dose curve; in most records, active means well fitted curve in the direction sought with a large enough effect; inconclusive means small, poorly fitted or top-dose-only effect, or another doubt; inactive means no such curve, though single readings can be large; an effect the other way counts as inactive or inconclusive.
SMILES,p53 reactivator,FLuc counter,ELG1 genotoxic,Rab9 prom act,NPC1 prom act,SMN2 splice up
Cc1ccc(NC(=O)c2ccc(C(C)(C)C)cc2)cc1[N+](=O)[O-],?,6µM,?,?,?,.
NC(=O)c1ccccc1NC(=O)COc1ccc(Cl)cc1,?,17µM,?,?,3.2µM,/
CCC(C(=O)NCCc1ccccc1)n1nc(C)n2c(cc3sccc32)c1=O (centres undefined),/,.,/,/,/,.
CC1CC1C(=O)Nc1nc2ccc(S(C)(=O)=O)cc2s1 (centres undefined),?,.,.,.,.,/
COc1ccc(Cl)cc1C(=O)Nc1nc2ccccc2[nH]1,.,0.0849µM,?,?,?,/
CCCC[C@]12Cc3c(ccc4ccccc34)C(O1)C1=C(O2)C(=O)c2ccccc2C1=O,/,.[11.5 µM],/,.[1.84 µM],.[1.84 µM],/
O=C(O)CN1C(=O)/C(=C/c2ccc(SCc3ccccc3)o2)SC1=S,.,19µM,.,.,.,.
O=C(CSc1nc2ccccc2[nH]1)N1CCCCC1,?,21.3µM,8.2µM,3.55µM,?,10µM
Cc1cc(C(=O)COC(=O)CC2Sc3ccccc3NC2=O)c(C)n1-c1ccc(Br)cc1 (centres undefined),.,.,.,.,.,.
C=C/C(C)=C/[C@@]1(C)SC(=O)C(C)=C1O,/,/,/,/,/,.
NC(=O)[C@@H]1CC2(CC(c3cccc(NC(=O)COc4ccc(Cl)cc4)c3)=NO2)CN1C(=O)COc1ccc(Cl)cc1 (some centres undefined),.,12µM,.,.,.,/
Cc1cccc(S(=O)Cc2ccc(C(=O)N3CCN(C(=O)c4ccco4)CC3)o2)c1 (centres undefined),.,.,.,.,.,/
O=C(Cc1ccc(F)cc1)Nc1cccc(-c2cn3c(n2)SCC3)c1,.,?,.,.,.,.
O=C(Oc1ccc(/C=N/O)cc1)c1ccccc1Cl,.,9.5µM,.,.,.,.
CC(C)(C)C(=O)Nc1nc2c(s1)CN(Cc1ccccc1)CC2,.,?,?,3.16µM,?,?
Cc1ccc(C(=O)NC2=NCCS2)cc1Cl,/,6.7µM,?,1.3µM,1.4µM,/
O=C(Nc1ccc(F)cc1F)c1cc2nc3c(c(C(F)(F)F)n2n1)CCCC3,?,0.601µM,?,0.562µM,1.12µM,.
COc1ccc(NC(=O)c2coc3ccccc23)cc1OC,.,13µM,?,?,?,.
Cc1nn(C(=O)c2ccco2)c(C)c1Br,.,.,.,.,.,.
Cn1c2ccccc2c(=O)c2cc(C#Cc3cccc(N)c3)ccc21,.,4.8µM,?,.,.,/
O=C(Nc1c(C(=O)c2ccc(Cl)cc2)oc2ccccc12)c1cc(=O)c2ccccc2o1,/,.,/,/,/,.
N/C(=N\OC(=O)c1cc(Br)ccc1Cl)c1ccccn1,.,3.8µM,?,?,?,11µM
CN(CC(=O)Nc1ccccc1Br)C(=O)CNC(=O)c1cccs1,.,.,.,.,.,/
CCc1nc2cc3sc(CC)nc3cc2s1,.,8.5µM,9.2µM,2µM,3.5µM,/
O=C1CC(C(=O)O)S/C(=N\N=C\c2ccc(Br)cc2)N1 (centres undefined),.,17µM,.,.,.,/
CC1(C)CC(=O)c2c(O)cc(OCC(=O)N3CCN(c4ccccc4)CC3)cc2O1,.,15.1µM,.,.,.,/
Cc1nc2ccc(NC(=O)c3ccc(Br)o3)cc2s1,.,15µM,.,2.5µM,2.8µM,11µM
Cc1cc(=S)[nH]c(=S)[nH]1,.,.,.,.,.,/
COc1ccc2ccccc2c1/C=C\C(=O)c1ccccc1,/,/,/,/,/,.[9.22 µM]
CCN(CC)CCCNC(=O)c1cn(CC)c2ccc(S(=O)(=O)N3CCC(C)CC3)cc2c1=O,/,.,/,/,/,.

# Bioassay records as filed in PubChem BioAssay.
